Compounds without any hit were thinned out: in the full panel of roughly 79,000, 15% have a hit. Calls of active or inactive are those of the source. Rule as the data show it: active = growth inhibition above about 70%; inactive = the rest.
Tests used:
[1] = NCI Yeast Anticancer Drug Screen. Data for the rad52 strain (AID 147);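 also: 0% = growth of vehicle-treated control cultures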; settings: S. cerevisiae rad52 mutant growth inhibition, active compounds read high
Summary of the method: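 Screen used a yeast mutant impaired in DNA repair. After compound exposure, growth was measured. Values reflect inhibition compared with vehicle-treated cells.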

[2] = NCI Yeast Anticancer Drug Screen. Data for the wt1 strain (AID 149);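 also: 0% = growth of vehicle-treated wt1 cultures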; settings: S. cerevisiae wt1 strain (SPY 50644) growth inhibition, active compounds read high
Summary of the method: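 Growth inhibition read against vehicle controls after compound exposure of the wt1 yeast strain.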

[3] = NCI Yeast Anticancer Drug Screen. Data for the rad50EPP+ strain (AID 151);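 also: 0% = growth of vehicle-treated control cultures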; settings: S. cerevisiae rad50 mutant strain, active compounds read high
Summary of the method: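 Exposing the rad50EPP+ strain to each compound, growth was compared with vehicle-only cultures to give inhibition.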

[4] = NCI Yeast Anticancer Drug Screen. Data for the mgt1 strain (AID 153); settings: S. cerevisiae mgt1 mutant growth inhibition, active compounds read high
Summary of the method: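 Genetically defined yeast (mgt1) treated with compound; inhibition of growth expressed against vehicle-treated controls.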

[5] = NCI Yeast Anticancer Drug Screen. Data for the rad50 strain (AID 155);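 also: 0% = growth of vehicle-only cultures of the same strain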; settings: S. cerevisiae rad50 strain growth inhibition, active compounds read high
Summary of the method: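 Readout: growth inhibition relative to vehicle-treated cultures. Compound exposure was carried out in a genetically defined yeast strain deficient in DNA damage repair.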

[6] = NCI Yeast Anticancer Drug Screen. Data for the mec2-1 strain (AID 157); settings: S. cerevisiae mec2-1 strain, active compounds read high
Summary of the method: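 Readout is yeast growth inhibition, normalised to vehicle-treated controls, in the mec2-1 strain exposed to compound.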

[7] = NCI Yeast Anticancer Drug Screen. Data for the rad14 strain (AID 159);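 also: 0% = growth of vehicle-treated control cultures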; settings: S. cerevisiae rad14 strain growth inhibition, active compounds read high
Summary of the method: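 Growth inhibition vs vehicle controls; genetically altered yeast strain (DNA damage repair defect) treated with test compounds.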

[8] = NCI Yeast Anticancer Drug Screen. Data for the sgs1 mgt1 strain (AID 161);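 also: 0% = growth of cultures given vehicle only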; settings: S. cerevisiae sgs1 mgt1 strain, active compounds read high
Summary of the method: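 Percent growth inhibition was derived by comparing compound-exposed mutant yeast with vehicle-exposed cultures. The strain carries alterations in DNA damage repair.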

[9] = NCI Yeast Anticancer Drug Screen. Data for the CLN2oe strain (AID 163);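 also: 0% = growth of vehicle-only control cultures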; settings: S. cerevisiae CLN2oe strain, active compounds read high
Summary of the method: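 Values reflect how much compound exposure reduced yeast growth, referenced to vehicle-exposed cells. Assay organism is a strain with a defined genetic change affecting cell-cycle control.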

[10] = NCI Yeast Anticancer Drug Screen. Data for the cln2 rad14 strain (AID 165);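 also: 0% = growth equal to vehicle treated cultures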; settings: S. cerevisiae cln2 rad14 strain, active compounds read high
Summary of the method: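 Relative to vehicle controls, growth inhibition of compound-treated cln2 rad14 yeast was recorded.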

[11] = NCI Yeast Anticancer Drug Screen. Data for the bub3 strain (AID 167); settings: S. cerevisiae bub3 mutant strain, active compounds read high
Summary of the method: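 Readout: yeast growth inhibition, expressed relative to vehicle-only wells. The test organism is a mutant strain from a panel with lesions in DNA repair or checkpoint genes.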

[12] = NCI Yeast Anticancer Drug Screen. Data for the wt2 strain (AID 169);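 also: 0% = growth of vehicle-treated yeast cultures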; settings: S. cerevisiae wt2 strain growth inhibition, active compounds read high
Summary of the method: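 Values express reduction in yeast growth under compound treatment, referenced to vehicle-treated cells.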

[13] = NCI Yeast Anticancer Drug Screen. Data for the mlh1 strain (AID 171);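 also: 0% = growth of vehicle-treated control cultures of the same strain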; settings: S. cerevisiae mlh1 strain growth inhibition, active compounds read high
Summary of the method: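 Steps: expose the defined-mutant yeast strain to compound; expose a parallel culture to vehicle; measure growth; express compound effect as inhibition relative to the vehicle culture.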

[14] = NCI Yeast Anticancer Drug Screen. Data for the sgs1 strain (AID 173);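 also: 0% = growth of vehicle-only control cultures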; settings: S. cerevisiae sgs1 mutant, active compounds read high
Summary of the method: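 Treat defined-mutant yeast with compound; measure growth; calculate inhibition relative to vehicle-treated cells.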

[15] = NCI Yeast Anticancer Drug Screen. Data for the mlh1 rad18 strain (AID 175); settings: S. cerevisiae mlh1 rad18 strain growth inhibition, active compounds read high
Summary of the method: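 Test agents were incubated with a yeast strain of defined genotype (DNA damage repair defect). Inhibition of growth was derived by comparison with vehicle-exposed cultures.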

[16] = NCI Yeast Anticancer Drug Screen. Data for the rad18 strain (AID 177); settings: S. cerevisiae rad18 mutant growth inhibition, active compounds read high
Summary of the method: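 A genetically defined yeast mutant impaired in DNA damage repair was treated with test compounds, then its growth was measured against cultures receiving vehicle alone.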

[17] = at 5.0 µM (retest, dose inferred, filed as 0.5)
[18] = at 50.0 µM (retest, dose inferred, filed as 5.0)

Measured: growth inhibition

CCCCCCCCCCCCCCCCCCN(C)CC(COP(=O)([O-])OCC[N+](C)(C)C)OC (stereo unspecified)
inactive: [1]; at 1.2 µM -14% | [1]; at 3.7 µM -24% | [2]; at 1.2 µM 0% | [2]; at 3.7 µM -2% | [3]; at 1.2 µM -4% | [3]; at 3.7 µM 43% | [4]; at 1.2 µM 21% | [4]; at 3.7 µM 32% | [5]; at 1.2 µM 8% | [5]; at 3.7 µM 18% | [5]; [17] 17% | [6]; at 1.2 µM 13% | [6]; at 3.7 µM 18% | [6]; [17] 11% | [7]; at 1.2 µM 2% | [7]; at 3.7 µM 4% | [9]; at 1.2 µM 15% | [9]; at 3.7 µM 6% | [10]; [17] 22% | [11]; at 1.2 µM 9% | [11]; at 3.7 µM -8% | [11]; [17] 33% | [12]; at 1.2 µM -1% | [12]; at 3.7 µM 0% | [12]; at 11.0 µM -17% | [12]; at 33.0 µM 60% | [13]; at 1.2 µM 5% | [13]; at 3.7 µM 11% | [14]; at 1.2 µM -15% | [14]; at 3.7 µM -1% | [15]; [17] 7%
active: [1]; at 11.0 µM 97% | [1]; at 33.0 µM 98% | [1]; at 100.0 µM 98% | [2]; at 11.0 µM 97% | [2]; at 33.0 µM 99% | [2]; at 100.0 µM 99% | [3]; at 11.0 µM 98% | [3]; at 33.0 µM 98% | [3]; at 100.0 µM 98% | [4]; at 11.0 µM 97% | [4]; at 33.0 µM 99% | [4]; at 100.0 µM 98% | [5]; at 11.0 µM 98% | [5]; at 33.0 µM 98% | [5]; [18] 98% | [5]; at 50.0 µM 88.2% | [5]; at 100.0 µM 98% | [6]; at 11.0 µM 94% | [6]; at 33.0 µM 99% | [6]; [18] 99% | [6]; at 50.0 µM 93.4% | [6]; at 100.0 µM 99% | [7]; at 11.0 µM 98% | [7]; at 33.0 µM 99% | [7]; at 100.0 µM 99% | [8]; [17] 78% | [8]; [18] 99% | [8]; at 50.0 µM 91.1% | [9]; at 11.0 µM 96% | [9]; at 33.0 µM 98% | [9]; at 100.0 µM 98% | [10]; [18] 98% | [10]; at 50.0 µM 89.8% | [11]; at 11.0 µM 98% | [11]; at 33.0 µM 98% | [11]; [18] 99% | [11]; at 50.0 µM 90% | [11]; at 100.0 µM 98% | [12]; at 100.0 µM 98% | [13]; at 11.0 µM 98% | [13]; at 33.0 µM 99% | [13]; at 100.0 µM 99% | [14]; at 11.0 µM 97% | [14]; at 33.0 µM 99% | [14]; at 100.0 µM 99% | [15]; [18] 98% | [15]; at 50.0 µM 89.5%

Cc1[nH]c2ccccc2c1C(c1ccc(N)cc1)c1c(C)[nH]c2ccccc12
active: [5]; [18] 90% | [5]; at 50.0 µM 95.3% | [6]; [18] 94% | [6]; at 50.0 µM 96.4% | [8]; [18] 96% | [8]; at 50.0 µM 98.2% | [11]; [18] 85% | [11]; at 50.0 µM 98.4% | [15]; [18] 96% | [15]; at 50.0 µM 98.5%
inactive: [1]; at 1.2 µM 3% | [1]; at 3.7 µM 3% | [1]; at 11.0 µM -6% | [1]; at 33.0 µM -1% | [1]; at 100.0 µM 41% | [2]; at 1.2 µM -2% | [2]; at 3.7 µM -1% | [2]; at 11.0 µM -2% | [2]; at 33.0 µM -1% | [2]; at 100.0 µM 45% | [3]; at 1.2 µM 4% | [3]; at 3.7 µM -4% | [3]; at 11.0 µM -4% | [3]; at 33.0 µM -2% | [3]; at 100.0 µM -8% | [4]; at 1.2 µM -3% | [4]; at 3.7 µM 0% | [4]; at 11.0 µM 0% | [4]; at 33.0 µM 0% | [4]; at 100.0 µM 48% | [5]; at 1.2 µM 6% | [5]; at 3.7 µM 3% | [5]; [17] 0% | [5]; at 11.0 µM -5% | [5]; at 33.0 µM 1% | [5]; at 100.0 µM 40% | [6]; at 1.2 µM -1% | [6]; at 3.7 µM -1% | [6]; [17] 4% | [6]; at 11.0 µM -1% | [6]; at 33.0 µM -1% | [6]; at 100.0 µM 45% | [7]; at 1.2 µM 5% | [7]; at 3.7 µM 0% | [7]; at 11.0 µM 0% | [7]; at 33.0 µM 6% | [7]; at 100.0 µM 50% | [8]; [17] 8% | [9]; at 1.2 µM -1% | [9]; at 3.7 µM -3% | [9]; at 11.0 µM -6% | [9]; at 33.0 µM 0% | [9]; at 100.0 µM 25% | [10]; [17] 4% | [10]; [18] 45% | [10]; at 50.0 µM 39% | [11]; at 1.2 µM -3% | [11]; at 3.7 µM -3% | [11]; [17] 0% | [11]; at 11.0 µM -6% | [11]; at 33.0 µM -5% | [11]; at 100.0 µM 38% | [12]; at 1.2 µM -2% | [12]; at 3.7 µM -11% | [12]; at 11.0 µM -10% | [12]; at 33.0 µM -1% | [12]; at 100.0 µM 47% | [13]; at 1.2 µM 1% | [13]; at 3.7 µM -1% | [13]; at 11.0 µM -2% | [13]; at 33.0 µM 0% | [13]; at 100.0 µM 50% | [14]; at 1.2 µM -12% | [14]; at 3.7 µM -14% | [14]; at 11.0 µM -19% | [14]; at 33.0 µM -5% | [14]; at 100.0 µM 62% | [15]; [17] 6% | [16]; at 1.2 µM 4% | [16]; at 3.7 µM 4% | [16]; at 11.0 µM -1% | [16]; at 33.0 µM 0% | [16]; at 100.0 µM 47%

CC(C)[N+]([O-])(CCCNc1c2ccccc2nc2cccc([N+](=O)[O-])c12)C(C)C
active: [1]; at 3.7 µM 83% | [1]; at 11.0 µM 94% | [1]; at 33.0 µM 96% | [1]; at 100.0 µM 98% | [2]; at 33.0 µM 78% | [2]; at 100.0 µM 94% | [3]; at 33.0 µM 91% | [3]; at 100.0 µM 97% | [4]; at 33.0 µM 90% | [4]; at 100.0 µM 98% | [5]; [17] 70% | [5]; at 11.0 µM 86% | [5]; at 33.0 µM 93% | [5]; [18] 97% | [5]; at 50.0 µM 87.6% | [5]; at 100.0 µM 96%
inactive: [1]; at 1.2 µM 48% | [2]; at 1.2 µM 0% | [2]; at 3.7 µM 3% | [2]; at 11.0 µM 18% | [3]; at 1.2 µM 6% | [3]; at 3.7 µM 26% | [3]; at 11.0 µM 66% | [4]; at 1.2 µM 0% | [4]; at 3.7 µM 6% | [4]; at 11.0 µM 24% | [5]; at 1.2 µM 24% | [5]; at 3.7 µM 57% | [6]; at 1.2 µM 13% | [6]; at 3.7 µM 69%
